# The supplement of paper PMC11417369
# ± gives the standard deviation of the averaged measurements. The full ranking holds about 25,000 sequences; the median of “ln(normalized median fluorescence intensity)” is about 8.9, and the highest 2% start at about 10. The full list was thinned out, with the highest values kept by preference.
# System: PfAP2-LT AP2 domain (GST-tagged)
# Test: gcPBM binding intensity (ln(normalized median fluorescence intensity)); higher = stronger DNA binding
# Summary of the method: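 An Agilent 4 × 180k array of primer-extended double-stranded 36-bp intergenic genomic probes, with negative controls, was incubated for 1 h with GST-tagged P. falciparum DNA-binding domains expressed in E. coli. Alexa488 anti-GST antibody detected bound protein, scanned at 488 nm. Binding intensity is the highest Masliner-normalised natural-log median intensity across replicate spots of either probe orientation.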
row,Sequence,gcPBM binding intensity (ln)
1,AAAAAACACGGACACACACACATATACATACATACA [CACACA_site5470],9.98 ± 0.41
2,TTAAACCGTGGGAGCACACACACACCCAGACACATA [CACACA_site4337],9.7 ± 0.31
3,TATCATAAAATATGTAGTACGTATATATATAAAAAT [XGTACX_site5455],8.97 ± 0.41
4,TAAAAAAAAACATGTGCACACGTTTTATCTACATAA [CACACA_site2336],10.1 ± 0.32
5,AAAAAAAAAAAACACACACACACACCCATATACATA [CACACA_site2664],10.31 ± 0.085
6,TTTATTTTATCATTTGCACACGCACGCCCACATAAA [CACACA_site353],9.39 ± 0.42
7,TAAAAGTTTTTATACATACACACCTATAAATTAAGT [CACACA_site2446],8.72 ± 0.36
8,AATATAAATAAAAACACACACACACCGATATATATA [CACACA_site5283],10.2 ± 0.11
9,AAAGGGGATATATGAACACACAAAAAAAAAATATAT [CACACA_site2896],9.13 ± 0.68
10,TATTTATAAACATACGCACACATTAAAATATATATA [CACACA_site6051],9.02 ± 0.4
11,TTATAAAAAGAACAATTAAAAAAAAATAAAATAAAA [XGTACX_negctrl_site398],8.4 ± 0.63
12,AAAAAAAAAAAAAAGAGTACATTTATTTATATATCT [XGTACX_site2381],8.46 ± 0.33
13,ATACAGAAAAAAAACACACACACATAATATACATAC [CACACA_site1933],9.84 ± 0.16
14,TAAAAAGAAATGTAAAGTACAAATTTGAATAACATG [XGTACX_site7981],8.88 ± 0.52
15,ATATAATAAATATGTTGTACTATAAAAAATAGCCAT [XGTACX_site4710],8.78 ± 0.33
16,AAAAAGATAAAATATACATGCATATATAATATACAT [TGCATGCA_site488],8.94 ± 0.4
17,ATTATATAAGTACACAAACAAGTATGAGATTCAAAA [GTGCAC_negctrl_site119],8.88 ± 0.5
18,TACACAAGCAGACACACACACATATATATATATATA [CACACA_site1270],10.42 ± 0.071
19,TATACACACAGACATGCATGCACATATATATATACA [TGCATGCA_site30],9.54 ± 0.42
20,TTGGCATACGGACACACACACACACCCAGACATATA [CACACA_site4492],9.84 ± 0.18
21,TTTATTTTATCATTTGCACACGCACCCAGACATAAA [CACACA_site4347],9.19 ± 0.35
22,TAATAAATAAATGACACACACACACGCAAAAAAAAA [CACACA_site7275],9.94 ± 0.19
23,TAACATGATATATAATGTACATATAAGATATTTATA [XGTACX_site4383],8.79 ± 0.45
24,AAAAAATATTGAAGTACACACATTATAAACTTTTTT [CACACA_site5029],8.86 ± 0.49
25,ATTATTTTATTATAGTGTACTTTTTTAATCAAAGGA [XGTACX_site8921],8.44 ± 0.4
26,GGACAACAAACAAACACACACAAAAAAAAAATAAAA [CACACA_site3791],9.6 ± 0.71
27,AACAAAATTGAAGGAACACACATACATATTTATATA [CACACA_site6227],9.07 ± 0.41
28,TACACAAGAAAATTCACACACACACCGATATATATA [CACACA_site6008],9.87 ± 0.16
29,AAAAAAAGAAAAAAAACACACACAAATATAAATAAA [CACACA_site8309],9.46 ± 0.39
